FadD28 binding = blocks FadD28 binding to the bisubstrate probe; fluorescence polarization; inhibition, % at 12.5 µM; 360,000 tested, 0.22% active; in the data active = inhibition above about 8.5%, passing the limit was not always enough
Mtb hypoxia inh = reduces hypoxia-regulated biosensor signal in M. tuberculosis; M. tuberculosis hypoxia-regulated fluorescent reporter, fluorescence; fluorescence inhibition, % (no concentration beside the values); 300,000 tested, 0.1% active; in the data active = fluorescence inhibition mostly above about 23%, no sharp cut-off; inactive = mostly below about 17%
3CLpro inhibitor = SARS-CoV 3CLpro protease inhibition; 290,000 tested, 0.14% active; AID 1706; inhibition, % at 6 µM; P0C6X7; recombinant SARS-CoV 3CLpro, quenched FRET peptide cleavage; in the data active = inhibition above about 12%
Mtb BioA inh = blocks M. tuberculosis BioA enzyme activity. 360,000 tested, 0.096% active. purified M. tuberculosis BioA enzyme, plate reader. inhibition, % at 9.99 µM; in the data active = inhibition above about 40%
VHR inh abs = DUSP3 (human) phosphatase inhibition | inhibition, % at 13.3 µM | recombinant VHR phosphatase, pNPP absorbance | AID 1654 | 290,000 tested, 0.52% active | P51452; in the data active = inhibition above about 50%
Target sequence (P51452 whole entry, looked up): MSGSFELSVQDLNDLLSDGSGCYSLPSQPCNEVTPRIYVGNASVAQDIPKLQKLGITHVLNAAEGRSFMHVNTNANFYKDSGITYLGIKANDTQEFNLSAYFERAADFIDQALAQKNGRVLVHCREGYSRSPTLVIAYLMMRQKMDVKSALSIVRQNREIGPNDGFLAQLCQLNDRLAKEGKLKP
Starred values were filed as active, the others as inactive; nt = no result shown. The list is not random: actives were taken first. Their share in the collection is about 0.7%.

SMILES | FadD28 binding | Mtb hypoxia inh | 3CLpro inhibitor | Mtb BioA inh | VHR inh abs
COc1ccc(C=NNC(=O)c2ccc(COc3ccccc3Cl)o2)c(OC)c1C | nt | 0.7 | nt | nt | nt
COc1cc2cc3c(N)c(C(=O)Nc4sc(C)c(C)c4C#N)sc3nc2cc1OC | 10.9* | 2.3 | -5.7 | -0.4 | 36.7
CC1CN(C(C)CO)C(=O)c2cccc(NS(=O)(=O)c3ccc(F)cc3)c2OC1CN(C)C(=O)NC1CCCCC1 (centres undefined) | nt | 5.2 | nt | nt | nt
Cc1ccc(S(=O)(=O)Nc2c(C)n(C)n(-c3ccccc3)c2=O)cc1C(=O)OC(C)C(=O)N(C)c1ccccc1 (centres undefined) | -2.4 | 7.5 | -5.3 | -3.2 | 13.2
CCc1nonc1NC(=O)c1oc2ccc(C)cc2c1C | 0.1 | 0.1 | -1.4 | -0.3 | -3.6
CCC(=O)Nc1c2c(nn1-c1ccccc1C)CSC2 | -2.0 | 5.3 | -4.5 | -3.6 | 13.3
C#CCOCCOCCOCCNc1nc(N2CCN(C(=O)CCCCCCCCCCNC(=O)C(CO)n3cc(CCCSC)nn3)CC2)nc(N2CCN(C(=O)CCCCCCCCCCNC(=O)C(CO)n3cc(CCCSC)nn3)CC2)n1 (centres undefined) | nt | -5.0 | nt | nt | nt
Cc1cc(C)cc(OC(=O)CS(=O)c2ccc(C(F)(F)F)cc2[N+](=O)[O-])c1 (centres undefined) | 1.0 | 5.2 | -3.2 | 0.4 | 27.3
CCN1CC2C3C(=O)N(C)C(=O)C3[C@](Cc3ccccc3)(C1=O)N2C(=O)c1ccc(F)cc1 (some centres undefined) | nt | 11.4 | nt | nt | nt
CC1=C([N+](=O)[O-])C(c2ccc(Cl)cc2)NC(=O)N1 (centres undefined) | -2.5 | 2.9 | -5.4 | 0.3 | 58.7*
CN1C(=O)/C(=C/c2ccc(N3CCCCCC3)o2)C(=O)NC1=S | 0.4 | 44.9* | -0.5 | nt | 20.4
Cc1c(C(=O)NCC2COc3ccccc3O2)oc2ccc(S(=O)(=O)N(C)C3CCCCC3)cc12 (centres undefined) | -1.3 | 1.6 | -1.3 | -0.6 | 52.3*
CCOc1ccc(Br)cc1C1=CC(=O)CC(c2ccc(OC)cc2)C1 (centres undefined) | nt | 12.1 | nt | nt | nt
CCCCCCCCCCCCC/C=C/[C@@H](O)[C@@H](N)CO | 33.1* | nt | nt | -1.6 | nt
Nc1c(C(=O)NCC2CCCO2)sc2nc3c(c(-c4ccco4)c12)CC/C3=C\c1ccco1 (centres undefined) | 13.8* | 9.7 | 1.1 | -1.0 | 100.7*
CC(C)N1CC2=C(OC(N)=C(C#N)C2c2cccnc2)/C(=C/c2cccnc2)C1 (centres undefined) | -1.0 | 7.3 | -2.9 | 43.0* | 13.6
CNc1ccc2nc3ccccc3[n+](C)c2c1 | 57.4* | nt | 1.2 | 3.9 | nt
CC(C)(C)c1ccc(NC(=O)Nc2ccc(OCC(=O)N3CCOCC3)cc2)cc1 | 24.6* | 13.9 | 0.0 | nt | 7.2
Cc1sc2ncnc(N3CCC(C(=O)NNC(=O)c4ccccc4Cl)CC3)c2c1C | -1.4 | 3.0 | -0.1 | 0.8 | 53.3*
CCOC(=O)c1ccc(N2C(=O)c3n[nH]c(C)c3C2c2ccc(OC)cc2)cc1 (centres undefined) | -8.0 | 6.2 | 0.0 | 18.1 | -18.5
O=C(COC(=O)C12CC3CC(CC(C3)C1)C2)Nc1nccs1 | -0.7 | -8.5 | 8.6 | nt | 52.0*
CCCc1cc(=O)oc2c(C)c(OCC(=O)NC3CC(C)(C)NC(C)(C)C3)ccc12 | -1.8 | 11.4 | -4.9 | -0.6 | 50.2*
CC/C(=N\NC(=O)C1CCCC1)c1ccc(Br)cc1 | -3.1 | nt | -2.7 | -0.3 | 50.2*
COC(=O)c1ccc(COc2ccc(/C=N/NC(N)=S)cc2)o1 | 50.6* | nt | -0.8 | -0.9 | 26.9
CN(C(=O)c1ccccc1Cl)c1ccccc1C(=O)NCc1ccccc1 | 0.1 | 6.1 | -5.8 | -0.8 | 52.9*
SMILES | FadD28 binding | Mtb hypoxia inh | 3CLpro inhibitor | Mtb BioA inh | VHR inh abs
CCCCC(=O)Nc1c(-c2cccc(OC)c2)c(=O)c2ccccc2n1C | -1.8 | 0.1 | -0.9 | -0.6 | 58.2*
CC(=NNC(=O)c1cc2c(s1)CCC(C)C2)c1ccncc1 (centres undefined) | nt | 6.4 | nt | nt | nt
COc1ccc(Br)cc1S(=O)(=O)NCCN1CCOCC1 | -0.5 | 12.1 | 7.1 | nt | 57.4*
Cc1ccc(F)c(NC(=O)/C(C#N)=C(\O)c2ccc(C(C)(C)C)cc2)c1 | 29.3* | 2.0 | 9.2 | nt | 9.3
Cc1ccc(S(=O)(=O)NC(=O)Nc2ccc(N(C)C)cc2)cc1 | 0.9 | 11.7 | 3.0 | -2.0 | 52.2*
CCC(=O)N1N=C2CC(C)(C)OCC2C1c1ccccc1 (centres undefined) | -1.9 | 16.2 | 4.5 | nt | 51.3*
CCOC(=O)c1cc2c(C(F)(F)F)cc(-c3cccnc3)nc2o1 | -1.1 | -2.9 | -0.6 | -0.1 | 0.3
Cc1cc(C=NNC(=O)c2cccc([N+](=O)[O-])c2)c(C)n1-c1ccc(Cl)cc1Cl | nt | 11.8 | nt | nt | nt
CN(C)c1nc2sc3c(c2c(=O)n1C)CC(C)(C)OC3 | -2.6 | 12.9 | 0.8 | 1.2 | 59.6*
Cc1ccc(S(=O)(=O)Nc2c(C)n(C)n(-c3ccccc3)c2=O)cc1C(=O)OC(C)C(=O)c1ccccc1 (centres undefined) | -2.0 | 21.3* | nt | 0.9 | nt
Nc1ccc(-c2nc3ccc(N)cc3[nH]2)cc1 | 14.4* | 3.5 | -3.6 | nt | 37.2
O=C(NC1CCCC1)C1CCN(C(=O)NCc2ccccc2)CC1 | -0.2 | -1.5 | -2.2 | nt | 54.4*
CN(CC(=O)Nc1ccc(OC(F)(F)F)cc1)C(=O)/C=C/c1ccco1 | -0.3 | 6.0 | nt | -1.1 | nt
CCOC(=O)c1sc(NC(=O)Nc2ccc(Cl)cc2)cc1C | 24.8* | nt | 9.1 | -0.6 | 27.4
CCN1CCN(C(=S)c2ccc(Cl)cc2)CC1 | -1.1 | 6.4 | -5.2 | nt | 50.3*
COC(=O)[C@@]1(Cc2ccc(OC)cc2)C2c3cc(C(=O)N(C)C)[nH]c3CC2CN1C(=O)c1ccccc1 (some centres undefined) | nt | -1.6 | nt | nt | nt
ON=C(CCc1ccccc1)c1ccc2c(c1)OCCO2 | nt | -3.1 | nt | nt | nt
Cc1ccc(-c2nnc(SCC(=O)NN=Cc3cccs3)n2-c2ccc(C)cc2)cc1 | nt | 7.2 | nt | nt | nt
Cc1ccc(S(=O)(=O)N2CCc3ccccc3C2)cc1 | 0.4 | 11.2 | -0.9 | -1.2 | 52.0*
Cc1cc(OCC(=O)NC2CC(C)(C)NC(C)(C)C2)c2c(C)c(C)c(=O)oc2c1 | -3.8 | -2.2 | -0.1 | -1.0 | 28.0
O=C1c2ccc([N+](=O)[O-])cc2C(=O)N1Cc1cccnc1 | -2.8 | 3.4 | 2.2 | 0.5 | 51.5*
COc1cc(C(=O)NS(=O)(=O)c2ccccc2C)ccc1Cc1cn(C)c2ccc(NC(=O)OC3CCCC3)cc12 | nt | nt | 15.3* | nt | 48.3

Compound activity: PubChem BioAssay, several laboratories
